Our source for the outcome and AC50 values is PubChem BioAssay (EPA / NIEHS).

SMILES strings stand for the structures. Results filed as inconclusive are left out. Some compounds were tested as several samples or in several runs, with calls that do not always agree. The source made the active and inactive calls. The calls were made as follows: active = hit-call score of the fitted dose curve at least 0.9, where 1 is the maximum; inconclusive = response in the unintended direction; inactive = score below 0.9.

By AC50 is commonly meant the concentration at which the activity in the assay is half-maximal.

Sequence of bovine Estrogen Receptor (ER), ESR1 (gene 407238) (P49884 whole entry, looked up): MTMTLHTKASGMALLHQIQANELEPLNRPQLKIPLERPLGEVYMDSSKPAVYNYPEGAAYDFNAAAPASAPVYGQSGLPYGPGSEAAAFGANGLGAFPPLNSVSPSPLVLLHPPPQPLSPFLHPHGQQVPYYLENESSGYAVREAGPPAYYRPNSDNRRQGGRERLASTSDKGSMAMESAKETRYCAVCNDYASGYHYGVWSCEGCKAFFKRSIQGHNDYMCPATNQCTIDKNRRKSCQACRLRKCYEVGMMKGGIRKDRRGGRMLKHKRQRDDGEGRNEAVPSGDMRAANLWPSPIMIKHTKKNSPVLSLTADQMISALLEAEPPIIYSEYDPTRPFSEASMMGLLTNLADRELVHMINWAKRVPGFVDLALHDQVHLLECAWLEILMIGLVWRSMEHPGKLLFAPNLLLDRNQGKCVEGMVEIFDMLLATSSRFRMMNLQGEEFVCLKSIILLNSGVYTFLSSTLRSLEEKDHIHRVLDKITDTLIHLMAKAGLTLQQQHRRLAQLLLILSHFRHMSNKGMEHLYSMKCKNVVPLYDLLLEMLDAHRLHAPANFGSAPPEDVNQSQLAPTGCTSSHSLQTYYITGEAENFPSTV
Sequence of rat Peripheral-type Benzodiazepine Receptor (PBR), Tspo (gene 24230) (P16257 whole entry, looked up): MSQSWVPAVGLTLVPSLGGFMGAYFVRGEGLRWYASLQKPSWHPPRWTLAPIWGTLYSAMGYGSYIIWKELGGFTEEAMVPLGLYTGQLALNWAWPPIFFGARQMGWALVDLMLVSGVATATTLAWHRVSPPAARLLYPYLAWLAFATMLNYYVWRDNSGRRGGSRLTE
Sequence of rat Thyrotropin Releasing Hormone Receptor (TRH), Trhr (gene 25570) (Q01717 whole entry, looked up): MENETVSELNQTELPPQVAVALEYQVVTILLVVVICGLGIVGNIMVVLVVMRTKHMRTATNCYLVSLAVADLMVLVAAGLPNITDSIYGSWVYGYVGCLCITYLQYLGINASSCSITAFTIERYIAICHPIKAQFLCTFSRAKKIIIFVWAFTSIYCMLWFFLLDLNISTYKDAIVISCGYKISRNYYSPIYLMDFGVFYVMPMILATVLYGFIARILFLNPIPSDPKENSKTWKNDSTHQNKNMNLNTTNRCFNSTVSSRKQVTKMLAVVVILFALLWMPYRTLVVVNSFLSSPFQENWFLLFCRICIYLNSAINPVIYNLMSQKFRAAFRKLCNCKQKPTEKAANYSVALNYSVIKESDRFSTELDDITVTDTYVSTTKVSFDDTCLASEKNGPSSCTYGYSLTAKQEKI
Sequence of chimpanzee Androgen Receptor (AR), AR (gene 747460) (O97775 whole entry, looked up): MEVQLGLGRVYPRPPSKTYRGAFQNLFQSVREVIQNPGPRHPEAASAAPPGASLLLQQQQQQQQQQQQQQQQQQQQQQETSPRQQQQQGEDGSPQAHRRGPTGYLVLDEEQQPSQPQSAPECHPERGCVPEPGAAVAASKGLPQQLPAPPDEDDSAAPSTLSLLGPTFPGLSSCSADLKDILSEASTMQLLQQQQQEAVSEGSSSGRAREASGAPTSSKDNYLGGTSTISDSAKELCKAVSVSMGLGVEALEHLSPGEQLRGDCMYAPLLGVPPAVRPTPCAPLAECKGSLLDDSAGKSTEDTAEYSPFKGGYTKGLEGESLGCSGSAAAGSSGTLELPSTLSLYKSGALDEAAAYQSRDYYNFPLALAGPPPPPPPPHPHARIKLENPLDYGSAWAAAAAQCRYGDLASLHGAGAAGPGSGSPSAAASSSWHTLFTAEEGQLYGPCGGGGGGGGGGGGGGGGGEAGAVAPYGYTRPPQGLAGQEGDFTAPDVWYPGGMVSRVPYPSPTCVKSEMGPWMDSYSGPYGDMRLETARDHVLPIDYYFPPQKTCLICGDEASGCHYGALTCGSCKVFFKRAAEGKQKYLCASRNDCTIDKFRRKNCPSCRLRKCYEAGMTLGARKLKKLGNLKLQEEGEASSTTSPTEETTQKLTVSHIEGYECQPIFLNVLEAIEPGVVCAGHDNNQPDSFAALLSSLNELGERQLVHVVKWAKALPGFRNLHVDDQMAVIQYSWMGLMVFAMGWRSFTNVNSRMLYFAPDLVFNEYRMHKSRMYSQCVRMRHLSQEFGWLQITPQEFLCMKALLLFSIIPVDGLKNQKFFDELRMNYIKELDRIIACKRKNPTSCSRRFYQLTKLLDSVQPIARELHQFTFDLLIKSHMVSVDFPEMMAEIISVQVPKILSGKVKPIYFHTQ
Sequence of human Opioid Receptor Mu (Opiate Mu), OPRM1 (gene 4988) (P35372 whole entry, looked up): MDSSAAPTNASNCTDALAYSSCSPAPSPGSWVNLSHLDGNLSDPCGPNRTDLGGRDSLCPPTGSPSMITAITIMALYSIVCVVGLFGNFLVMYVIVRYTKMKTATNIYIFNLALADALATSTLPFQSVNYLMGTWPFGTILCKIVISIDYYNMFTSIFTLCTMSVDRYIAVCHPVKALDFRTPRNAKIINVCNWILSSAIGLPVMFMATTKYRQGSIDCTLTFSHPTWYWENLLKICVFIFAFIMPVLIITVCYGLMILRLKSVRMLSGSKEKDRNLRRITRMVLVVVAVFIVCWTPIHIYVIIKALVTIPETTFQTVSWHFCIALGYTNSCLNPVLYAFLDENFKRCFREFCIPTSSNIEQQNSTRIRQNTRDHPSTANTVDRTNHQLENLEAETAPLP
Sequence of human Androgen Receptor (AR), AR (gene 367) (P10275 whole entry, looked up): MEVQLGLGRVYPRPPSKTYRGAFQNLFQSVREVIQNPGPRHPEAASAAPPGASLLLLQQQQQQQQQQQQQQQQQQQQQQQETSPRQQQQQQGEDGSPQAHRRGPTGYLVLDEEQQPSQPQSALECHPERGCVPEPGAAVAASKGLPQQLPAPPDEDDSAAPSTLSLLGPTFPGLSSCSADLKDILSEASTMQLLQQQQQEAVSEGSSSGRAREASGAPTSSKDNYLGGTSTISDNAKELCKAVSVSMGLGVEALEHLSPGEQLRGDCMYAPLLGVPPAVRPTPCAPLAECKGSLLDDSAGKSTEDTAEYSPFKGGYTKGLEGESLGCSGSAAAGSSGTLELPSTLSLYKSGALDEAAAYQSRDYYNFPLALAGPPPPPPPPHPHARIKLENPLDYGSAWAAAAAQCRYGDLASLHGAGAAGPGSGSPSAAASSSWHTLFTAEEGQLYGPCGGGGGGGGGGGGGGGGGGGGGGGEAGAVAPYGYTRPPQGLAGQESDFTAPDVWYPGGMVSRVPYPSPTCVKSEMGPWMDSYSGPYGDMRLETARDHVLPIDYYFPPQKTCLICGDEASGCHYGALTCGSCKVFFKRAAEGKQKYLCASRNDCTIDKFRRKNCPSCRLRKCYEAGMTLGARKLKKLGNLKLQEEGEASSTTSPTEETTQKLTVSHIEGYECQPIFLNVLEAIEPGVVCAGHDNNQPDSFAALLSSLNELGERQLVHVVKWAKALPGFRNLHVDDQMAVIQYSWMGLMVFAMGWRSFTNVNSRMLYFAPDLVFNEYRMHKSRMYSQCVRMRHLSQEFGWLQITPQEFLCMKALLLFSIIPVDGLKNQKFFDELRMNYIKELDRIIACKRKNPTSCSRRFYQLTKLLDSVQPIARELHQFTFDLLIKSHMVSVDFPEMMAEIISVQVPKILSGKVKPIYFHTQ

One assay has as its target human Opioid Receptor Mu (Opiate Mu), OPRM1 (gene 4988) (UniProt P35372). The assay is described as follows: NVS_GPCR_hOpiate_mu: NovaScreen (NVS) G Protein-Coupled Receptor Assay for human Opioid Receptor Mu (Opiate Mu) (AID 2283290).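 Also: hits lower bound tracer signal versus DMSO meaning displacement of the ligand.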 The gist of the method: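 Primary screen in duplicate at 25 uM, with actives followed in concentration series. CHO-derived receptor membranes, cell-free; bound radioligand read by scintillation counting after filtration at 2.5 h, decrease scored against DMSO.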
Take `Cc1cccc(C)n1`: the result was inactive.

For the compound `c1ccc(C[P+](c2ccccc2)(c2ccccc2)c2ccccc2)cc1`, the AC50 was 1.09 µM (active).

Turning to `CCCCCCCCn1sc(Cl)c(Cl)c1=O`, the AC50 was 8.39 µM (active).

With `C#CC(O)CCC` (centres undefined), the AC50 is 5.3 µM (active).

Regarding `CCCCCCCCCCCCCC[P+](CCCC)(CCCC)CCCC`, the AC50 is 1.07 µM (active).

Turning to `CCN(CC)c1ccc(C=O)c(O)c1`, the compound was called inactive.

Consider `Oc1ccc(C2(c3ccc(O)c(C4CCCCC4)c3)CCCCC2)cc1C1CCCCC1`, for which the AC50 was 17.3 µM (active).

In the case of `CCN(CC)c1ccc(C=O)cc1`, the call was inactive.

The target in the next assay is rat Neonicotinoid receptor (NNR), Chrna7 (gene 25302) (UniProt Q05941). The assay is described as follows: NVS_LGIC_rNNR_BungSens: NovaScreen (NVS) Ligand-Gated Ion Channel Assay for rat Neonicotinoid receptor (NNR) (AID 2283315). The gist of the method: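 Rat cortical membrane preparation incubated 2.5 h with tritiated or iodinated radioligand and test chemical. Bound radioactivity was filtered and counted by scintillation, and displacement was analysed against DMSO.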
Sequence of rat Neonicotinoid receptor (NNR), Chrna7 (gene 25302) (Q05941 whole entry, looked up): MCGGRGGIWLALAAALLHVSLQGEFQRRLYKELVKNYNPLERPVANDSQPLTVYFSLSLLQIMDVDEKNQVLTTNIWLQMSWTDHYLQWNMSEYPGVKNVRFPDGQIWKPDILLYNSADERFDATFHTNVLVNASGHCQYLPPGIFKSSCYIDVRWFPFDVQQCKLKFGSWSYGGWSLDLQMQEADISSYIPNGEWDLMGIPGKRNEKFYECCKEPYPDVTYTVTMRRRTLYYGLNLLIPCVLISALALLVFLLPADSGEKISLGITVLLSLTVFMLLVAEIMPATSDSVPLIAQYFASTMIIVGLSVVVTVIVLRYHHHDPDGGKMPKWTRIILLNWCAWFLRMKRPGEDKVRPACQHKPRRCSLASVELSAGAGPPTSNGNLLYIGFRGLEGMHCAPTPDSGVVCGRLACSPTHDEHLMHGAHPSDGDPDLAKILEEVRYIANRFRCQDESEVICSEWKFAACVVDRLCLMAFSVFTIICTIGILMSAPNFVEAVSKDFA
With `c1ccc(C[P+](c2ccccc2)(c2ccccc2)c2ccccc2)cc1`, the AC50 was 25 µM (active).

Consider `Nc1c(Br)cc([N+](=O)[O-])cc1Br`, for which the compound was classed as inactive.

As to `O=c1cccc[nH]1`, the compound was classed as inactive.

`CCN(CC)c1ccc2c(c1)Oc1cc(N(CC)CC)ccc1C21OC(=O)c2ccccc21`: the AC50 is 3.48 µM (active).

The next assay addresses Sodium channel protein type 1 subunit alpha (Rattus norvegicus) (UniProt P04774). The assay is described as follows: NVS_IC_rNaCh_site2: NovaScreen (NVS) Ion Channel Assay for rat Sodium Channel, Site 2 (NaCh) (AID 2283322).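 Also: hit means loss of radioligand binding signal relative to DMSO so AC50 marks displacement.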 The gist of the method: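 Initial duplicate single-point testing at 25 uM, followed by concentration-response runs for actives. Binding of radioligand to rat forebrain membranes quantified after 1 h via filter-based radiodetection.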
As to `c1ccc(C[P+](c2ccccc2)(c2ccccc2)c2ccccc2)cc1`, the AC50 was 5.54 µM (active).

For the compound `O=C1OC(=O)c2ccc3c4c(ccc1c24)C(=O)OC3=O`, the compound was classed as inactive.

For the compound `Brc1ccccn1`, the compound was called inactive.

As to `CC(C)(C)c1cc(CCC(=O)NCCCCCCNC(=O)CCc2cc(C(C)(C)C)c(O)c(C(C)(C)C)c2)cc(C(C)(C)C)c1O`, the result was inactive.

`O=C=NCc1cccc(CN=C=O)c1`: the result was inactive.

For the compound `CC(=O)c1ccccc1N`, the AC50 is 1.65 µM (active).

In the case of `Oc1ccc(C2(c3ccc(O)c(C4CCCCC4)c3)CCCCC2)cc1C1CCCCC1`, the result was inactive.

Take `CCN(CC)c1ccc2c(c1)Oc1cc(N(CC)CC)ccc1C21OC(=O)c2ccccc21`: the compound was classed as inactive.

As to `COc1ccccc1C=O`, the compound was classed as inactive.

Regarding `CCCC(=O)OCC(COC(=O)CCC)OC(=O)CCC`, the call was inactive.

Another assay addresses rat Thyrotropin Releasing Hormone Receptor (TRH), Trhr (gene 25570) (UniProt Q01717). The assay can be described thus: NVS_GPCR_rTRH: NovaScreen (NVS) G Protein-Coupled Receptor Assay for rat Thyrotropin Releasing Hormone Receptor (TRH) (AID 2283329).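 Also: hit means lower bound tracer signal versus DMSO baseline.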 The gist of the method:
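Competitive radioligand binding on rat forebrain membrane preparations, with filtration and scintillation readout after 4 h. Primary testing in duplicate at 25 uM; actives confirmed in concentration-response. DMSO defined baseline.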
As for `Cc1ccc([N+](=O)[O-])c(C)c1`, the compound was classed as inactive.

With `C[C@]12CC[C@H]3C(=CCc4cc(O)ccc43)[C@@H]1CCC2=O`, the outcome was inactive.

With `CCN=C1C=CC(=C(c2ccc(N(CC)CC)cc2)c2ccc(N(CC)CC)cc2)c2ccccc21`, the compound was classed as inactive.

As for `CCCCOC(=O)[C@H](C)O`, the compound was classed as inactive.

As for `CCC(Cc1c(I)cc(I)c(N)c1I)C(=O)O` (centres undefined), the result was inactive.

In the case of `O=C(c1ccccc1)c1ccc(O)cc1O`, the result was inactive.

`CCCCOC(=O)C(C)O` (centres undefined): the call was inactive.

With `CCCCCCCC/C=C\CCCCCCCC(=O)OCC(O)CO` (centres undefined), the call was inactive.

Take `CCN=c1cc2oc3cc(NCC)c(C)cc3c(-c3ccccc3C(=O)OCC)c-2cc1C`: the outcome was inactive.

In a further assay the target is human Peripheral-type Benzodiazepine Receptor (PBR), TSPO (gene 706) (UniProt P30536). The assay is described as follows: NVS_MP_hPBR: NovaScreen (NVS) Membrane Protein Assay for human Peripheral-type Benzodiazepine Receptor (PBR) (AID 2283331).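 Also: hits reduce radioligand binding relative to DMSO baseline.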 The gist of the method: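 Cell-free binding to human colonic membrane preparations measured by filter-based scintillation counting after 1 h. Compounds first run at 25 uM in duplicate, then concentration series for actives; signal loss against DMSO baseline.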
Sequence of human Peripheral-type Benzodiazepine Receptor (PBR), TSPO (gene 706) (P30536 whole entry, looked up): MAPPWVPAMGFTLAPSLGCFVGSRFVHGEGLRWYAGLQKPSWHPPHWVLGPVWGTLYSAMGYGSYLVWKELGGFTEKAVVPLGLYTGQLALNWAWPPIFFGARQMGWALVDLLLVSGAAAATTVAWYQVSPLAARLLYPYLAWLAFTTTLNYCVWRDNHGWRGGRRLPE
For `CCN=C1C=CC(=C(c2ccc(N(CC)CC)cc2)c2ccc(N(CC)CC)cc2)c2ccccc21`, the AC50 is 0.0669 µM (active).

Take `CCCCCCCCCCCCCC[P+](CCCC)(CCCC)CCCC`: the AC50 is 3.52 µM (active).

For `O=C=NCc1cccc(CN=C=O)c1`, the AC50 was 4.21 µM (active).

For the compound `CCN(CC)c1ccc(C=O)c(O)c1`, the compound was classed as inactive.

As to `CCCCCCCC/C=C\CCCCCCCC(=O)OCC(O)CO` (centres undefined), the AC50 is 25 µM (active).

On to `CCN(CC)c1ccc2c(c1)Oc1cc(N(CC)CC)ccc1C21OC(=O)c2ccccc21`, for which the compound was classed as inactive.

`CCN(CC)c1ccc(C=O)cc1`: the outcome was inactive.

For the compound `CCN=c1cc2oc3cc(NCC)c(C)cc3c(-c3ccccc3C(=O)OCC)c-2cc1C`, the AC50 is 0.443 µM (active).

As to `CCCC(=O)OCC(COC(=O)CCC)OC(=O)CCC`, the compound was classed as inactive.

Another assay addresses human Androgen Receptor (AR), AR (gene 367) (UniProt P10275). The assay is described as follows: NVS_NR_hAR: NovaScreen (NVS) Nuclear Receptor Binding Assay for human Androgen Receptor (AR) (AID 2283332). The gist of the method: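 Radioligand competitive binding, scintillation read-out, in cell-free extract from LnCAP, measured 20 h after dosing. Screened first in duplicate at 25 uM, then concentration series for actives; activity fitted against DMSO.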
Turning to `C[C@]12CC[C@H]3C(=CCc4cc(O)ccc43)[C@@H]1CCC2=O`, the AC50 is 0.661 µM (active).

On to `C#CC(O)CCC` (centres undefined), for which the compound was called inactive.

Take `CCN(CC)c1ccc(C=O)c(O)c1`: the AC50 was 3.82 µM (active).

In a further assay the target is rat Peripheral-type Benzodiazepine Receptor (PBR), Tspo (gene 24230) (UniProt P16257). The assay can be described thus: NVS_MP_rPBR: NovaScreen (NVS) Membrane Protein Assay for rat Peripheral-type Benzodiazepine Receptor (PBR) (AID 2283335). The gist of the method:
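Competitive displacement of specific radioligand from rat kidney membrane PBR, read by filtration and scintillation after 1 h. Compounds first tested at 25 uM in duplicate, then in concentration series; signal loss relative to DMSO.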
Regarding `CCN=C1C=CC(=C(c2ccc(N(CC)CC)cc2)c2ccc(N(CC)CC)cc2)c2ccccc21`, the AC50 was 0.185 µM (active).

For `CCCCCCCCCCCCCC[P+](CCCC)(CCCC)CCCC`, the AC50 is 12.2 µM (active).

Consider `CCN(CC)c1ccc(C=O)c(O)c1`, for which the call was inactive.

As for `O=C(c1ccccc1)c1ccc(O)cc1O`, the compound was classed as inactive.

Turning to `CCN(CC)c1ccc(C=O)cc1`, the outcome was inactive.

On to `CCN=c1cc2oc3cc(NCC)c(C)cc3c(-c3ccccc3C(=O)OCC)c-2cc1C`, for which the AC50 was 5.08 µM (active).

In a further assay the target is bovine Estrogen Receptor (ER), ESR1 (gene 407238) (UniProt P49884). The assay can be described thus: NVS_NR_bER: NovaScreen (NVS) Nuclear Receptor Binding Assay for bovine Estrogen Receptor (ER) (AID 2283345).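 Also: actives lower the bound radioligand count which means they displace the ER ligand.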 The method, boiled down:
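Displacement of a radioligand from estrogen receptor in bovine uterine membrane preparations; scintillation signal taken at 18 hours, DMSO as baseline. Single-concentration duplicates (25 uM) preceded concentration-response follow-up of actives.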
Take `C[C@]12CC[C@H]3C(=CCc4cc(O)ccc43)[C@@H]1CCC2=O`: the AC50 is 0.0129 µM (active).

On to `CCCCCCCCn1sc(Cl)c(Cl)c1=O`, for which the AC50 is 12.7 µM (active).

Take `CCCCCCCCCCCCCC[P+](CCCC)(CCCC)CCCC`: the AC50 is 38.3 µM (active).

Consider `CCC(Cc1c(I)cc(I)c(N)c1I)C(=O)O` (centres undefined), for which the outcome was inactive.

For the compound `O=C(c1ccccc1)c1ccc(O)cc1O`, the AC50 was 8.41 µM (active).

Consider `CCN=c1cc2oc3cc(NCC)c(C)cc3c(-c3ccccc3C(=O)OCC)c-2cc1C`, for which the AC50 is 8.97 µM (active).

The next assay addresses chimpanzee Androgen Receptor (AR), AR (gene 747460) (UniProt O97775). The assay is described as follows: NVS_NR_cAR: NovaScreen (NVS) Nuclear Receptor Binding Assay for chimpanzee Androgen Receptor (AR) (AID 2283346).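 Also: radioligand displacement from AR measured by scintillation counting in a cell-free assay; a loss of bound radioligand signal versus DMSO counts as binding.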 The gist of the method:
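Cell-free competition binding with insect-cell (Sf9/Sf21) extracted chimpanzee AR; scintillation signal from lysate at 72 h. Screened in duplicate at 25 uM, then concentration-response for actives; fitting relative to DMSO.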
Regarding `C[C@]12CC[C@H]3C(=CCc4cc(O)ccc43)[C@@H]1CCC2=O`, the AC50 is 5.87 µM (active) and the outcome was inactive.

`CCN=C1C=CC(=C(c2ccc(N(CC)CC)cc2)c2ccc(N(CC)CC)cc2)c2ccccc21`: the AC50 was 3.61 µM (active).

Regarding `C#CC(O)CCC` (centres undefined), the call was inactive.

With `CCCCCCCCCCCCCC[P+](CCCC)(CCCC)CCCC`, the AC50 was 23.1 µM (active).

Regarding `CCN(CC)c1ccc(C=O)c(O)c1`, the AC50 is 0.298 µM (active).

In the case of `O=C(c1ccccc1)c1ccc(O)cc1O`, the AC50 was 9.97 µM (active) and the compound was classed as inactive.

As for `CCCCCCCC/C=C\CCCCCCCC(=O)OCC(O)CO` (centres undefined), the outcome was inactive.
